# Reference: the supplement of paper PMC6897291
# Where a name gives a salt, the structure may show the parent alone.
# Assays:
# RIVA [1] = test: growth inhibition by drug alone (1 - RLU/untreated control) (fraction); higher = stronger inhibition; details: 177Lu-lilotomab satetraxetan 0 ug/ml
# Procedure, shortened: (§1)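 Compound doses on the pre-printed Selleck Cambridge Cancer Compound library plates were 10/100 nM for RIVA cells and 10/1,000 nM for U-2932 cells, seeded at 3,000 cells/well. Before seeding, cells were washed after 18 h with or without a radiolabelled anti-CD37 antibody conjugate (~600 MBq/mg; 0.5 µg/ml RIVA, 1 µg/ml U-2932). Growth inhibition was derived from RealTime-Glo luminescence relative to untreated no-drug control wells. Readings were taken daily starting on day 3, each after 1 h at 37°C, and each well's RLU was divided by the mean of 48 such wells per plate and subtracted from 1.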
# U-2932 [2] = test: growth inhibition by drug plus 177Lu-lilotomab satetraxetan (1 - RLU/untreated control) (fraction); higher = stronger inhibition; details: 177Lu-lilotomab satetraxetan 1 ug/ml
# Procedure, shortened: as §1
# RIVA [3] = test: as above; details: 177Lu-lilotomab satetraxetan 0.5 ug/ml
# Procedure, shortened: as §1
# U-2932 [4] = test: growth inhibition by drug alone (1 - RLU/untreated control) (fraction); higher = stronger inhibition; details: 177Lu-lilotomab satetraxetan 0 ug/ml
# Procedure, shortened: as §1
SMILES,"growth inhibition by drug alone (RIVA [1]; 10 nM, time (day): 3)","growth inhibition by drug alone (RIVA [1]; 10 nM, time (day): 4)","growth inhibition by drug alone (RIVA [1]; 10 nM, time (day): 5)","growth inhibition by drug alone (RIVA [1]; 10 nM, time (day): 6)","growth inhibition by drug alone (RIVA [1]; 100 nM, time (day): 3)","growth inhibition by drug alone (RIVA [1]; 100 nM, time (day): 4)","growth inhibition by drug alone (RIVA [1]; 100 nM, time (day): 5)","growth inhibition by drug alone (RIVA [1]; 100 nM, time (day): 6)","growth inhibition by drug plus 177Lu-lilotomab satetraxetan (U-2932 [2]; 10 nM, time (day): 3)","growth inhibition by drug plus 177Lu-lilotomab satetraxetan (U-2932 [2]; 10 nM, time (day): 4)","growth inhibition by drug plus 177Lu-lilotomab satetraxetan (U-2932 [2]; 10 nM, time (day): 5)","growth inhibition by drug plus 177Lu-lilotomab satetraxetan (U-2932 [2]; 10 nM, time (day): 6)","growth inhibition by drug plus 177Lu-lilotomab satetraxetan (U-2932 [2]; 1000 nM, time (day): 3)","growth inhibition by drug plus 177Lu-lilotomab satetraxetan (U-2932 [2]; 1000 nM, time (day): 4)","growth inhibition by drug plus 177Lu-lilotomab satetraxetan (U-2932 [2]; 1000 nM, time (day): 5)","growth inhibition by drug plus 177Lu-lilotomab satetraxetan (U-2932 [2]; 1000 nM, time (day): 6)","growth inhibition by drug plus 177Lu-lilotomab satetraxetan (RIVA [3]; 10 nM, time (day): 3)","growth inhibition by drug plus 177Lu-lilotomab satetraxetan (RIVA [3]; 10 nM, time (day): 4)","growth inhibition by drug plus 177Lu-lilotomab satetraxetan (RIVA [3]; 10 nM, time (day): 5)","growth inhibition by drug plus 177Lu-lilotomab satetraxetan (RIVA [3]; 10 nM, time (day): 6)","growth inhibition by drug plus 177Lu-lilotomab satetraxetan (RIVA [3]; 100 nM, time (day): 3)","growth inhibition by drug plus 177Lu-lilotomab satetraxetan (RIVA [3]; 100 nM, time (day): 4)","growth inhibition by drug plus 177Lu-lilotomab satetraxetan (RIVA [3]; 100 nM, time (day): 5)","growth inhibition by drug plus 177Lu-lilotomab satetraxetan (RIVA [3]; 100 nM, time (day): 6)","growth inhibition by drug alone (U-2932 [4]; 10 nM, time (day): 3)","growth inhibition by drug alone (U-2932 [4]; 10 nM, time (day): 4)","growth inhibition by drug alone (U-2932 [4]; 10 nM, time (day): 5)","growth inhibition by drug alone (U-2932 [4]; 10 nM, time (day): 6)","growth inhibition by drug alone (U-2932 [4]; 1000 nM, time (day): 3)","growth inhibition by drug alone (U-2932 [4]; 1000 nM, time (day): 4)","growth inhibition by drug alone (U-2932 [4]; 1000 nM, time (day): 5)","growth inhibition by drug alone (U-2932 [4]; 1000 nM, time (day): 6)"
CCCC(CCC)C(=O)O [Valproic acid sodium salt (Sodium valproate)],-0.0545,-0.0344,-0.0932,-0.3,0.0331,0.00236,-0.00506,-0.0995,0.0169,0.0448,0.0823,0.106,-0.06,0.0571,0.0167,0.0659,0.442,0.551,0.566,0.583,0.469,0.539,0.543,0.523,,,,,,,,
CC1(CN2CCC(n3c(=O)[nH]c4ccccc43)CC2)OCc2ccccc2-n2cccc21 (stereo not drawn),,,,,,,,,-0.0386,0.0346,0.0781,0.0987,-0.0292,0.0476,0.0675,0.175,0.576,0.59,0.612,0.612,0.521,0.568,0.6,0.609,,,,,,,,
CC[C@]1(O)C[C@H]2CN(CCc3c([nH]c4ccccc34)[C@@](C(=O)OC)(c3cc4c(cc3OC)N(C=O)[C@H]3[C@@](O)(C(=O)OC)[C@H](OC(C)=O)[C@]5(CC)C=CCN6CC[C@]43[C@@H]65)C2)C1 [Vincristine],0.941,0.955,0.965,0.971,0.938,0.955,0.962,0.967,0.958,0.97,0.978,0.982,0.972,0.978,0.983,0.988,0.964,0.976,0.983,0.985,0.956,0.967,0.973,0.979,,,,,,,,
O=C1c2c(O)ccc(O)c2C(=O)c2c(NCCNCCO)ccc(NCCNCCO)c21 [Mitoxantrone Hydrochloride],0.293,0.565,0.667,0.759,0.568,0.82,0.873,0.904,0.559,0.694,0.81,0.881,0.971,0.982,0.987,0.99,,,,,,,,,0.436,0.52,0.635,0.732,0.945,0.971,0.981,0.986
COc1cc2ncnc(-n3nc(-c4ccccn4)nc3N)c2cc1OC,-0.00526,0.0304,-0.00529,-0.18,-0.0276,-0.0495,-0.074,-0.143,0.0575,0.105,0.1,0.113,-0.00115,0.0649,0.0622,0.0772,0.485,0.573,0.58,0.588,0.535,0.578,0.579,0.559,,,,,,,,
Nc1cccc2c1C(=O)N(C1CCC(=O)NC1=O)C2=O (stereo not drawn) [Pomalidomide],-0.0396,-0.0278,-0.0766,-0.254,-0.0764,-0.115,-0.132,-0.196,0.0211,0.034,0.0448,0.147,0.233,0.391,0.414,0.472,,,,,,,,,0.00761,0.0144,-0.0587,-0.183,0.0958,0.25,0.271,0.309
CN(CCOc1ccc(CC2SC(=O)NC2=O)cc1)c1ccccn1 (stereo not drawn) [Rosiglitazone (Avandia)],-0.0381,-0.0305,-0.0979,-0.42,-0.131,-0.086,-0.0959,-0.219,-0.0122,0.00577,0.0405,0.0655,-0.0752,0.0366,0.0101,0.078,,,,,,,,,0.068,0.0368,-0.0298,-0.117,-0.0124,0.0197,-0.0667,-0.236
CC(C)n1nc(-c2ccc3oc(N)nc3c2)c2c(N)ncnc21,0.258,0.176,0.117,-0.0267,0.716,0.708,0.699,0.63,0.352,0.294,0.31,0.355,0.908,0.905,0.918,0.937,0.595,0.576,0.586,0.587,0.816,0.84,0.835,0.833,,,,,,,,
Cc1c(CCOc2ccc(C(=O)O)cc2)c2cc(Cl)ccc2n1C(c1ccccc1)c1ccccc1,-0.14,-0.201,-0.294,-0.473,-0.448,-0.454,-0.564,-0.758,-0.0474,-0.0119,0.00779,0.0213,0.0043,0.0519,0.061,0.147,,,,,,,,,0.00805,-0.00114,-0.0847,-0.0955,-0.0489,-0.0693,-0.125,-0.133
